# Data published in ChEMBL document CHEMBL2218924, “A broad activity screen in support of a chemogenomic map for kinase signalling research and drug discovery” (Biochem J, 2013).
# Target: Rho-associated protein kinase 2 (Homo sapiens) (UniProt O75116)
# Conditions: at 10 µM
# Rho-associated protein kinase 2 (Homo sapiens), sequence (O75116 whole entry, looked up): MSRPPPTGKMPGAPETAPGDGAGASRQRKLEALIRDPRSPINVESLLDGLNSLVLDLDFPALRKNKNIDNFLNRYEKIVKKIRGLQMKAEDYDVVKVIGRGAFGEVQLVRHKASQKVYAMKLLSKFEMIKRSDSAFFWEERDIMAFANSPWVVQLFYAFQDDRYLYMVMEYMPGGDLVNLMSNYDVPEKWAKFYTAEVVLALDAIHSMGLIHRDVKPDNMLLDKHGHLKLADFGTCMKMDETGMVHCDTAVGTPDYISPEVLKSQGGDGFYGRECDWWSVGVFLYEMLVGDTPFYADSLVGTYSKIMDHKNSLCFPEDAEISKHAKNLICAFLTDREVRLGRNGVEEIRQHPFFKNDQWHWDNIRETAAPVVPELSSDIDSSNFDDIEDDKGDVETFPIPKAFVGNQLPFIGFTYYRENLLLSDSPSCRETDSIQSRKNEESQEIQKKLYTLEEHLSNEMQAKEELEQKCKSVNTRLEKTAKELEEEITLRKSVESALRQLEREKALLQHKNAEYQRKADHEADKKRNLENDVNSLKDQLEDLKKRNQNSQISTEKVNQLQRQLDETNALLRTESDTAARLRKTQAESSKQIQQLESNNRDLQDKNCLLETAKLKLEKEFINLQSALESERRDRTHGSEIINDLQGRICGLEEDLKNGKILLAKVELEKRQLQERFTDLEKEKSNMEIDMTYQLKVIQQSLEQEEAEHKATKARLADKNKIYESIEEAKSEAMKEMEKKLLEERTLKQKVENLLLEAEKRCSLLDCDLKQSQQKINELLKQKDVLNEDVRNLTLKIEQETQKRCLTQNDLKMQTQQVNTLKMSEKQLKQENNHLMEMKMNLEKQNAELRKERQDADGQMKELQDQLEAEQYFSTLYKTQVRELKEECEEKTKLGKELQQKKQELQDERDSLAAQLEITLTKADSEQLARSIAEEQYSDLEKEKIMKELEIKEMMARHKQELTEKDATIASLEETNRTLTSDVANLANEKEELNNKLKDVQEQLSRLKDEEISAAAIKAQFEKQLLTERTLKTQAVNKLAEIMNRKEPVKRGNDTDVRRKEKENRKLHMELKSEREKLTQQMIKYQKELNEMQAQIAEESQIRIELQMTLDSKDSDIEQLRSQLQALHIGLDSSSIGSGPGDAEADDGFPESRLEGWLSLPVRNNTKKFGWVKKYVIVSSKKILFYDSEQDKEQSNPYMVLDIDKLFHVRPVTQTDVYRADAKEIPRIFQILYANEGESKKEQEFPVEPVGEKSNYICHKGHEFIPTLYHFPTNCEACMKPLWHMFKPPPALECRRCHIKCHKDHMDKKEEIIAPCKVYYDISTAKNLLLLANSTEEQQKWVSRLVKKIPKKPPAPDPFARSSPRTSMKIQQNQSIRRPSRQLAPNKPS
row,Compound,residual activity [%]
1,c1ccc(-c2cnc(Nc3ccc(OCCN4CCCC4)cc3)s2)cc1,81
2,O=C(c1cc2cc(O)ccc2[nH]1)c1cc2cc(O)ccc2[nH]1,24
3,Cn1c2ccccc2c2c3c(c4c5ccccc5n(CCC#N)c4c21)CNC3=O,31
4,COc1ccc(COc2ccc(Cc3cnc(N)nc3N)cc2OC)cc1,78
5,N#Cc1c(NC(=O)c2cccc3ccccc23)sc2c1CCCC2,99
6,N#C/C(=C\c1ccc(O)c(O)c1)C(=O)NCc1ccccc1,78
7,CCN1/C(=C/C(C)=O)Sc2ccc(OC)cc21,73
8,CC(C)N(CCC(=O)c1ccc2ccccc2c1)Cc1ccccc1,82
9,O=c1cc(N2CCOCC2)oc2c(-c3ccccc3)cccc12,73
10,O=C1Nc2ccccc2/C1=C\c1c(Cl)[nH]c2ccccc12,81
11,Nc1nc(Nc2ccc(S(N)(=O)=O)cc2)nn1C(=O)c1c(F)cccc1F,3
12,O=S(=O)(c1cccc2cnccc12)N1CCCNCC1,4

# Target: Proto-oncogene tyrosine-protein kinase receptor Ret (Homo sapiens) (UniProt P07949)
# Conditions: at 1 µM
# Proto-oncogene tyrosine-protein kinase receptor Ret (Homo sapiens), sequence (P07949 whole entry): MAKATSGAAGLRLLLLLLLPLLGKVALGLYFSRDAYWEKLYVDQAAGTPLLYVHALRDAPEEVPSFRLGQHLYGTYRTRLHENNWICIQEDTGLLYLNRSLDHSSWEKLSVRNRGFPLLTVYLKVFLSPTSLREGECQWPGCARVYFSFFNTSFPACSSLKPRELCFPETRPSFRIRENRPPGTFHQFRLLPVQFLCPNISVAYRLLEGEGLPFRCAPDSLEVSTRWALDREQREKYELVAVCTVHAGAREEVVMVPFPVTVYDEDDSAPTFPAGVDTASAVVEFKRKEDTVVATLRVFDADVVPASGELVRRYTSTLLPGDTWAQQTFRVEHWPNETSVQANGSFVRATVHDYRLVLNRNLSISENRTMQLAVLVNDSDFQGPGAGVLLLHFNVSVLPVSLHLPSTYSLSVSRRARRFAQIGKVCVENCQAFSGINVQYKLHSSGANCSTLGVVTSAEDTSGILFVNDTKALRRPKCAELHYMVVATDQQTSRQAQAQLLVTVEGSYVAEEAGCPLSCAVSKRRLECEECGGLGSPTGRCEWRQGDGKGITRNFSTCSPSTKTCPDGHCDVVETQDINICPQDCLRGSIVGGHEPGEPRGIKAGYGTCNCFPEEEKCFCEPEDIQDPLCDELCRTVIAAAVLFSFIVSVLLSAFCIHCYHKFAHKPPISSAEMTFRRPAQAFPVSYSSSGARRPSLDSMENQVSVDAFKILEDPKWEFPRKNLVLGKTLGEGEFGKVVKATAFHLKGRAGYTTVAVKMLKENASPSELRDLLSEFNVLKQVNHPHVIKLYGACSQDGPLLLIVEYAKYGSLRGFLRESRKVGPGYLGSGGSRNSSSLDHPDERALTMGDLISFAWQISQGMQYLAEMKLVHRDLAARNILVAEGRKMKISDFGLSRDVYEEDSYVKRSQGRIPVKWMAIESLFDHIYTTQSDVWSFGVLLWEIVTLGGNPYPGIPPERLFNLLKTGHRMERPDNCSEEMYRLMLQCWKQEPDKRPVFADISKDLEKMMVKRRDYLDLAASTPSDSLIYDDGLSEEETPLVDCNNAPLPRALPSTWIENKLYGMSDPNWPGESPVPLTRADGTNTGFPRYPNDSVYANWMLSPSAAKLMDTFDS
row,Compound,residual activity [%]
1,O=C(c1cc2cc(O)ccc2[nH]1)c1cc2cc(O)ccc2[nH]1,8
2,Cn1c2ccccc2c2c3c(c4c5ccccc5n(CCC#N)c4c21)CNC3=O,-1
3,O=C(Nc1nc2ccccc2n1CCN1CCOCC1)c1cccc([N+](=O)[O-])c1,88
4,CN(C)S(=O)(=O)c1ccc2c(c1)/C(=C/c1cc3c([nH]1)CCCC3)C(=O)N2,22
5,COc1cc2c(cc1OC)-c1n[nH]c(Nc3cccc(F)c3)c1C2,64
6,O=C(Nc1ccc(Cl)cc1)c1ccccc1NCc1ccncc1,53
7,O=C1NC(=O)C(c2cn(CCCO)c3ncccc23)=C1c1cnccn1,82
8,N#C/C(=C1/Nc2ccccc2S1)c1ccnc(NCCc2cccnc2)n1,63
9,CCCCc1c(-c2ccc(OC)cc2)[nH]c2nccnc12,45
10,CCN(CC)CCNC(=O)c1c(C)[nH]c(/C=C2\C(=O)Nc3ccc(Cl)cc32)c1C,-1
11,O=C1NC(=O)C(c2c[nH]c3ccccc23)=C1c1c[nH]c2ccccc12,79
12,COc1ccc2c(c1)c(C1=C(c3c[nH]c4ccccc34)C(=O)NC1=O)cn2CCCN(C)C,75
13,O=C1NC(=O)C(c2cn(CCCn3ccnc3)c3ccccc23)=C1Nc1ccccc1,102
14,O=S(=O)(c1cccc2cnccc12)N1CCCNCC1,53
15,COc1cc2nccc(Oc3ccc(NC(=O)Nc4cc(C)on4)c(Cl)c3)c2cc1OC,0

# Target: Proto-oncogene tyrosine-protein kinase receptor Ret (Homo sapiens) (UniProt P07949)
# Conditions: at 10 µM
row,Compound,residual activity [%]
1,O=c1c(-c2ccc(F)cc2)c(-c2ccncc2)[nH]n1-c1ccc(Cl)cc1,55
2,c1ccc(-c2cnc(Nc3ccc(OCCN4CCCC4)cc3)s2)cc1,37
3,O=C(c1cc2cc(O)ccc2[nH]1)c1cc2cc(O)ccc2[nH]1,0
4,Cn1c2ccccc2c2c3c(c4c5ccccc5n(CCC#N)c4c21)CNC3=O,1
5,O=C(Nc1nc2ccccc2n1CCN1CCOCC1)c1cccc([N+](=O)[O-])c1,101
6,CN(C)S(=O)(=O)c1ccc2c(c1)/C(=C/c1cc3c([nH]1)CCCC3)C(=O)N2,37
7,COc1cc2c(cc1OC)-c1n[nH]c(Nc3cccc(F)c3)c1C2,19
8,O=S(=O)(NCCNC/C=C/c1ccc(Br)cc1)c1cccc2cnccc12,82
9,O=C(Nc1ccc(Cl)cc1)c1ccccc1NCc1ccncc1,6
10,O=C1NC(=O)C(c2cn(CCCO)c3ncccc23)=C1c1cnccn1,81
11,N#C/C(=C1/Nc2ccccc2S1)c1ccnc(NCCc2cccnc2)n1,47
12,CCCCc1c(-c2ccc(OC)cc2)[nH]c2nccnc12,63
13,CCN(CC)CCNC(=O)c1c(C)[nH]c(/C=C2\C(=O)Nc3ccc(Cl)cc32)c1C,-1
14,O=C1NC(=O)C(c2c[nH]c3ccccc23)=C1c1c[nH]c2ccccc12,28
15,COc1ccc2c(c1)c(C1=C(c3c[nH]c4ccccc34)C(=O)NC1=O)cn2CCCN(C)C,45
16,O=C1NC(=O)C(c2cn(CCCn3ccnc3)c3ccccc23)=C1Nc1ccccc1,70
17,O=S(=O)(c1cccc2cnccc12)N1CCCNCC1,39
18,COc1cc2nccc(Oc3ccc(NC(=O)Nc4cc(C)on4)c(Cl)c3)c2cc1OC,-1

# Target: Macrophage-stimulating protein receptor (Homo sapiens) (UniProt Q04912)
# Conditions: at 1 µM
# Macrophage-stimulating protein receptor (Homo sapiens), sequence (Q04912 25-304 limits assumed): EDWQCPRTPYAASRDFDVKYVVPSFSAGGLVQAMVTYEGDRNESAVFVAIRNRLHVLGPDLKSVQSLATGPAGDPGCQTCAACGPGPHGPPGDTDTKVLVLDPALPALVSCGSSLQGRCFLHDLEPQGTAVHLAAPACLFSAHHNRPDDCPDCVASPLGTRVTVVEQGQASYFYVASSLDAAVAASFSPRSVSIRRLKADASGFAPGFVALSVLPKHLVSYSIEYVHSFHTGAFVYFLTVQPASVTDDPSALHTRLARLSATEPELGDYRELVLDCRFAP
# Macrophage-stimulating protein receptor (Homo sapiens), sequence (Q04912 310-1400 limits assumed): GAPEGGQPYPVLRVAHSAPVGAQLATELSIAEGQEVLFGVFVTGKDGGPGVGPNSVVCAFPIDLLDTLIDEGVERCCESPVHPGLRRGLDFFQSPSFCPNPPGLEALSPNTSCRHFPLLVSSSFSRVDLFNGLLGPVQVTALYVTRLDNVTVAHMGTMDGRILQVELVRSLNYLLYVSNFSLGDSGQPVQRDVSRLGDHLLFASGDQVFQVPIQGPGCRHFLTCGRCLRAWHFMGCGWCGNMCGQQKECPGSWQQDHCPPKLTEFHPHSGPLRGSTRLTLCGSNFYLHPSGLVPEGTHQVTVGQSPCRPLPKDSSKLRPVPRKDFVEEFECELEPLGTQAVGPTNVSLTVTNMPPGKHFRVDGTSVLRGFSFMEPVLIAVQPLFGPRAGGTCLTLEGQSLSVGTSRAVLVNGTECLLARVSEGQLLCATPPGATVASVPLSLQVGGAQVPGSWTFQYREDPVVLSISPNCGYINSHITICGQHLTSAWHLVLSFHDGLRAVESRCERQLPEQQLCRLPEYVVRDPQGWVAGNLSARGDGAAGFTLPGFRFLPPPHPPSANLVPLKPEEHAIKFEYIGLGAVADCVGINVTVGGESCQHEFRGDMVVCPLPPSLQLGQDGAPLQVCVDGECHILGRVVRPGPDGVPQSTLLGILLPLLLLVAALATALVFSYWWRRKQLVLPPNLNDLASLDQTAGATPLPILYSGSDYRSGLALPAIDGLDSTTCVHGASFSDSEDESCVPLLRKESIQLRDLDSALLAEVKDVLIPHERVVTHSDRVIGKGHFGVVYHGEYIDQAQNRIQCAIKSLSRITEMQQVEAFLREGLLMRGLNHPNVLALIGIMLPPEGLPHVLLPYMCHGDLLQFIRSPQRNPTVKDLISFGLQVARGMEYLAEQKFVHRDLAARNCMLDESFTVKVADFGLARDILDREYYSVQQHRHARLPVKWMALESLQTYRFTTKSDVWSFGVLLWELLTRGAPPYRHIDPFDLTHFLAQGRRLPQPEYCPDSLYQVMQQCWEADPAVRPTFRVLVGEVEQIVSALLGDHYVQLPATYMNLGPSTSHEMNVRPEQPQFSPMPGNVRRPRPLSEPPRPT
row,Compound,residual activity [%]
1,O=c1c(-c2ccc(F)cc2)c(-c2ccncc2)[nH]n1-c1ccc(Cl)cc1,78
2,O=C(c1cc2cc(O)ccc2[nH]1)c1cc2cc(O)ccc2[nH]1,80
3,N#Cc1c(NC(=O)c2cccc3ccccc23)sc2c1CCCC2,74
4,CN(C)S(=O)(=O)c1ccc2c(c1)/C(=C/c1cc3c([nH]1)CCCC3)C(=O)N2,64
5,NC(=O)c1ccc(-c2nc(-c3ccc4c(c3)OCCO4)c(-c3ccccn3)[nH]2)cc1,94
6,O=c1cc(N2CCOCC2)oc2c(-c3ccccc3)cccc12,64
7,O=C1NC(=O)C(c2cn(CCCO)c3ncccc23)=C1c1cnccn1,66
8,N#C/C(=C1/Nc2ccccc2S1)c1ccnc(NCCc2cccnc2)n1,84
9,CCCCc1c(-c2ccc(OC)cc2)[nH]c2nccnc12,85
10,O=C1Nc2ccccc2/C1=C\c1c(Cl)[nH]c2ccccc12,86
11,Nc1nc(Nc2ccc(S(N)(=O)=O)cc2)nn1C(=O)c1c(F)cccc1F,81
12,COc1ccc2c(c1)c(C1=C(c3c[nH]c4ccccc34)C(=O)NC1=O)cn2CCCN(C)C,77
13,COc1cc2nccc(Oc3ccc(NC(=O)Nc4cc(C)on4)c(Cl)c3)c2cc1OC,31
